In PubChem BioAssay (NCATS):
Inconclusive results are not listed. Calls of active or inactive are those of the source. The call rests on the fitted dose curve; in most records, active means well fitted curve in the direction sought with a large enough effect; inconclusive means small, poorly fitted or top-dose-only effect, or another doubt; inactive means no such curve, though single readings can be large; an effect the other way counts as inactive or inconclusive.

Tests used:
CRL-7250 = normal cell line; assay: Cytotoxic Profiling of Annotated Libraries Using Quantitative High-Throughput Screening (AID 1296008); settings: Five cell lines viability, CellTiter-Glo ATP luminescence, 48-72 h; max response: active compounds read low; further: nearly all actives have a fitted effect of over 60% in size
Procedure, shortened: (§1)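 Cells exposed to compounds for 48 or 72 hr at 37 degrees Celsius. Viability read as ATP-coupled luminescence with CellTiter-Glo after 10 min at room temperature.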

HEK293 = assay: as above; settings: Five cell lines viability, CellTiter-Glo ATP luminescence, 48-72 h; max response: active compounds read low
Procedure, shortened: as §1

HaCat [1] = assay: as above; settings: Five cell lines viability, CellTiter-Glo ATP luminescence, 48-72 h; max response: active compounds read low
Procedure, shortened: as §1

KB-3-1 = assay: as above; settings: Five cell lines viability, CellTiter-Glo ATP luminescence, 48-72 h; max response: active compounds read low
Procedure, shortened: as §1

NIH3T3 [2] = assay: as above; settings: Five cell lines viability, CellTiter-Glo ATP luminescence, 48-72 h; max response: active compounds read low
Procedure, shortened: as §1

MCC-13 = assay: qHTS assay to identify novel small-molecules to repurpose for Merkel cell carcinoma treatment (AID 1296009); settings: MCC and control cell lines, CellTiter-Glo viability, 72 h; series mostly up to 46 µM; further: nearly all actives have a fitted effect of over 60% in size
Procedure, shortened: (§2)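 Cells were treated for 72 hr at 37 degree celsius with compounds in 8- or 11-point dose response. Viability was read by CellTiter-Glo luminescence, normalized to no-cell (cytotoxicity) and DMSO controls.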

MCC-26 = assay: as above; settings: MCC and control cell lines, CellTiter-Glo viability, 72 h; series mostly up to 46 µM
Procedure, shortened: as §2

MKL-2 = assay: as above; settings: MCC and control cell lines, CellTiter-Glo viability, 72 h; series mostly up to 46 µM
Procedure, shortened: as §2

UISO = assay: as above; settings: MCC and control cell lines, CellTiter-Glo viability, 72 h; series mostly up to 46 µM
Procedure, shortened: as §2

WaGa = assay: as above; settings: MCC and control cell lines, CellTiter-Glo viability, 72 h; series mostly up to 46 µM
Procedure, shortened: as §2

C33A = assay: Primary qHTS to identify gynecologic anti-cancer compounds using libraries of approved drugs and bioactive compounds (AID 1345084); settings: Gynecologic cancer cell panel viability, ATPlite luminescence, 48 h; series mostly up to 57.5 µM; further: nearly all actives have a fitted effect of over 55% in size
Procedure, shortened: (§3)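 Luminescence from the ATPlite ATP-monitoring reagent indicates viable cell number; lower signal means cytotoxicity. Cells received compound 16 h after seeding and were exposed for 48 h across five concentrations.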

CAOV3 = assay: as above; settings: Gynecologic cancer cell panel viability, ATPlite luminescence, 48 h; series mostly up to 57.5 µM
Procedure, shortened: as §3

CASKI = assay: as above; settings: Gynecologic cancer cell panel viability, ATPlite luminescence, 48 h; series mostly up to 57.5 µM
Procedure, shortened: as §3

Es-2 = assay: as above; settings: Gynecologic cancer cell panel viability, ATPlite luminescence, 48 h; series mostly up to 57.5 µM
Procedure, shortened: as §3

Hek293T [3] = assay: as above; settings: Gynecologic cancer cell panel viability, ATPlite luminescence, 48 h, control line for the selectivity index; series mostly up to 57.5 µM
Procedure, shortened: as §3

MKL-1 = assay: qHTS assay to identify novel small-molecules to repurpose for Merkel cell carcinoma treatment (AID 1296009); settings: MCC and control cell lines, CellTiter-Glo viability, 72 h; series mostly up to 46 µM; further: nearly all actives have a fitted effect of over 60% in size
Procedure, shortened: as §2

HeLa = assay: Primary qHTS to identify gynecologic anti-cancer compounds using libraries of approved drugs and bioactive compounds (AID 1345084); settings: Gynecologic cancer cell panel viability, ATPlite luminescence, 48 h; series mostly up to 57.5 µM; further: nearly all actives have a fitted effect of over 55% in size
Procedure, shortened: as §3

NIH3T3 [4] = assay: qHTS assay to identify novel small-molecules to repurpose for Merkel cell carcinoma treatment (AID 1296009); settings: MCC and control cell lines, CellTiter-Glo viability, 72 h; at 44.8 µM (top of the series) unless noted; further: nearly all actives have a fitted effect of over 60% in size
Procedure, shortened: as §2

HACAT [5] = assay: as above; settings: MCC and control cell lines, CellTiter-Glo viability, 72 h; at 44.8 µM (top of the series) unless noted
Procedure, shortened: as §2

HEK293T [6] = assay: as above; settings: MCC and control cell lines, CellTiter-Glo viability, 72 h; at 44.8 µM (top of the series) unless noted
Procedure, shortened: as §2
On the % scale 0 is the no-effect control and ±100 the full control effect; potency means the concentration at half of the fitted maximal effect.

C(=C\c1ccccc1)/CN1CCN(C(c2ccccc2)c2ccccc2)CC1
inactive: outcome (CRL-7250) | max response (HaCat [1]) -6.19% | max response (KB-3-1) 4.11% | max response (NIH3T3 [2]) -6.19% | Potency (MCC-13) | Potency (MCC-26) | Potency (MKL-2) | Potency (UISO) | Potency (WaGa) | Potency (C33A) | Potency (CAOV3) | Potency (CASKI) | Potency (Es-2) | Potency (Hek293T [3])
active: Potency (HEK293) 15000 nM

Cc1ccc(=O)n(-c2ccccc2)c1
inactive: max response (CRL-7250) -4.72% | max response (HEK293) 4.05% | max response (HaCat [1]) 3.39% | max response (NIH3T3 [2]) -3.29% | Potency (MCC-13) | Potency (MCC-26) | Potency (MKL-1) | Potency (MKL-2) | Potency (UISO) | Potency (WaGa) | Potency (C33A) | Potency (CAOV3) | Potency (CASKI) | Potency (Es-2) | Potency (HeLa) | Potency (Hek293T [3])

CCOC(=O)c1cnc2c(cnn2CC)c1NN=C(C)C
inactive: max response (CRL-7250) 1.67% | max response (HEK293) 2.79% | max response (HaCat [1]) -11.8% | max response (KB-3-1) 7.56% | max response (NIH3T3 [2]) -3.28% | Potency (MCC-13) | Potency (MCC-26) | Potency (MKL-1) | Potency (UISO) | Potency (WaGa) | Potency (C33A) | Potency (CAOV3) | Potency (CASKI) | Potency (Es-2) | Potency (Hek293T [3])

CC(C)[N+](C)(CCOC(=O)C1c2ccccc2Oc2ccccc21)C(C)C
inactive: max response (CRL-7250) -3.69% | max response (HEK293) -1.62% | max response (HaCat [1]) -8.6% | max response (KB-3-1) -0.425% | outcome (NIH3T3 [2]) | Potency (MCC-13) | Potency (MCC-26) | outcome (NIH3T3 [4]) | Potency (UISO) | Potency (C33A) | Potency (CAOV3) | Potency (CASKI) | Potency (Es-2) | Potency (HeLa) | Potency (Hek293T [3])

Cc1nc2c([nH]1)c(=O)n(C)c(=O)n2Cc1ccco1
inactive: max response (CRL-7250) 0.6% | max response (HEK293) 4.2% | outcome (HaCat [1]) | max response (NIH3T3 [2]) -4.53% | outcome (HACAT [5]) | Potency (MCC-13) | Potency (MCC-26) | Potency (MKL-2) | Potency (UISO) | Potency (WaGa) | Potency (C33A) | Potency (CAOV3) | Potency (CASKI) | Potency (Es-2) | Potency (HeLa) | Potency (Hek293T [3])

Cc1ccc(Cl)c(Nc2ccccc2C(=O)O)c1Cl
inactive: max response (CRL-7250) 2.33% | outcome (HEK293) | max response (HaCat [1]) -3.9% | max response (NIH3T3 [2]) 3.05% | outcome (HEK293T [6]) | Potency (MCC-13) | Potency (MCC-26) | Potency (MKL-1) | Potency (MKL-2) | Potency (UISO) | Potency (WaGa) | Potency (C33A) | Potency (CAOV3) | Potency (CASKI) | Potency (Es-2) | Potency (Hek293T [3])

O=C(O)CCCCCCCC(=O)O
inactive: max response (CRL-7250) -17.5% | max response (HEK293) 3% | max response (HaCat [1]) 2.4% | outcome (NIH3T3 [2]) | Potency (MCC-13) | Potency (MCC-26) | Potency (MKL-1) | Potency (MKL-2) | outcome (NIH3T3 [4]) | Potency (UISO) | Potency (WaGa) | Potency (C33A) | Potency (CAOV3) | Potency (CASKI) | Potency (Es-2) | Potency (HeLa) | Potency (Hek293T [3])

C[C@@H](O)[C@H]1C(=O)N2C(C(=O)O)=C(SCCN=CN)C[C@H]12
inactive: max response (CRL-7250) -15.5% | max response (HEK293) -4.83% | max response (KB-3-1) -8.98% | max response (NIH3T3 [2]) -19.7% | Potency (MCC-13) | Potency (MCC-26) | Potency (MKL-1) | Potency (MKL-2) | Potency (UISO) | Potency (WaGa) | Potency (C33A) | Potency (CAOV3) | Potency (CASKI) | Potency (Es-2) | Potency (Hek293T [3])

CCCCNc1ccc(C(=O)OCCN(C)C)cc1
inactive: max response (CRL-7250) 3.25% | max response (HEK293) -4% | max response (HaCat [1]) -3.56% | outcome (NIH3T3 [2]) | Potency (MCC-13) | Potency (MCC-26) | Potency (MKL-2) | outcome (NIH3T3 [4]) | Potency (UISO) | Potency (WaGa) | Potency (C33A) | Potency (CAOV3) | Potency (CASKI) | Potency (Es-2) | Potency (HeLa) | Potency (Hek293T [3])

CCCN(CCC)CCc1cccc2c1CC(=O)N2
inactive: max response (CRL-7250) 1.13% | outcome (HEK293) | max response (HaCat [1]) -2.54% | max response (NIH3T3 [2]) -15.5% | outcome (HEK293T [6]) | Potency (MCC-13) | Potency (MCC-26) | Potency (MKL-1) | Potency (MKL-2) | Potency (UISO) | Potency (WaGa) | Potency (C33A) | Potency (CASKI) | Potency (Es-2) | Potency (HeLa) | Potency (Hek293T [3])

C[n+]1cc2c3c(ccc2c2ccc4cc5c(cc4c21)OCO5)OCO3
active: Potency (CRL-7250) 1840 nM | Potency (HEK293) 1160 nM | Potency (HaCat [1]) 2590 nM | Potency (NIH3T3 [2]) 4610 nM | Potency (MCC-26) 3660 nM | Potency (MKL-1) 1460 nM | Potency (MKL-2) 651 nM | Potency (UISO) 1300 nM | Potency (WaGa) 1030 nM | Potency (C33A) 2000 nM | Potency (Es-2) 8910 nM | Potency (Hek293T [3]) 8910 nM
inactive: max response (KB-3-1) -95.7%

CCN(CC)CCNC(=O)c1ccc(NC(C)=O)cc1
inactive: outcome (CRL-7250) | max response (HEK293) 3.23% | max response (HaCat [1]) 0.497% | max response (KB-3-1) 1.57% | max response (NIH3T3 [2]) -3.76% | Potency (MCC-13) | Potency (MCC-26) | Potency (MKL-2) | Potency (UISO) | Potency (C33A) | Potency (CAOV3) | Potency (CASKI) | Potency (Es-2) | Potency (HeLa) | Potency (Hek293T [3])

CCN1CCC[C@H]1CNC(=O)c1c(O)c(Cl)cc(Cl)c1OC
inactive: outcome (CRL-7250) | outcome (HEK293) | outcome (HaCat [1]) | max response (NIH3T3 [2]) 1.49% | outcome (HACAT [5]) | outcome (HEK293T [6]) | Potency (MCC-13) | Potency (MCC-26) | Potency (MKL-1) | Potency (MKL-2) | Potency (UISO) | Potency (WaGa) | Potency (C33A) | Potency (CAOV3) | Potency (CASKI) | Potency (Es-2) | Potency (HeLa) | Potency (Hek293T [3])

COc1cc(C(=O)OCCCN2CCCN(CCCOC(=O)c3cc(OC)c(OC)c(OC)c3)CC2)cc(OC)c1OC
inactive: max response (CRL-7250) -12.1% | max response (HaCat [1]) 3.13% | max response (KB-3-1) -1.09% | max response (NIH3T3 [2]) -3.19% | Potency (MCC-13) | Potency (MCC-26) | Potency (MKL-1) | Potency (UISO) | Potency (C33A) | Potency (HeLa) | Potency (Hek293T [3])
active: Potency (HEK293) 21100 nM
